Common to all, as to experiment: NCI-60 one-dose screen, 48 h (100 = growth as untreated, 0 = no growth, -100 = all killed)
Test [1] deals with NCI-H226 lung. The conditions noted are these: 10 µM.
The test system of test [2] is NCI-H322M lung. The conditions noted are these: 10 µM.
The test system of test [3] is HOP-62 NSCLC. The settings on record: 10 µM.
Test [4] deals with NCI-H460 lung. The conditions noted are these: 10 µM.
In test [5] the test system is NCI-H522 lung. The conditions noted are these: 10 µM.
The test system of test [6] is COLO 205 colon. The settings on record: 10 µM.
In test [7] the test system is DU-145 prostate. The settings on record: 10 µM.
The test system of test [8] is SF-268 CNS. The conditions noted are these: 10 µM.
For test [9], the system named is SF-295 CNS. The conditions noted are these: 10 µM.
Test [10] concerns SF-539 CNS. The conditions noted are these: 10 µM.
Test [11] concerns UACC-257 melanoma. The conditions noted are these: 10 µM.
The test system of test [12] is M14 melanoma. The conditions noted are these: 10 µM.
Test [13] deals with HCT-15 colon. The conditions noted are these: 10 µM.
In test [14] the test system is HT29 colon. The settings on record: 10 µM.
The subject of test [15] is SNB-19 CNS. The conditions noted are these: 10 µM.
Test [16] deals with U251 CNS. The settings on record: 10 µM.
Test [17] concerns SK-MEL-5 melanoma. The settings on record: 10 µM.
In test [18] the test system is UACC-62 melanoma. The settings on record: 10 µM.
The test system of test [19] is SK-MEL-2 melanoma. The settings on record: 10 µM.
Test [20] has as its system HL-60(TB) leukemia. The settings on record: 10 µM unless noted.

Each structure is given as a SMILES string. This is part of a sample that, as a whole, favours compounds with a hit. Of some 83,000 tested, about 20% had one in any assay.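 48-hour exposure, single concentration, 96-well plates; percent growth endpoint where 0 means no net growth. Active: below 10.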 A number with no mark means an inactive call. Calls of active or inactive are those of the source.

As to `CC(=C\C(=O)Oc1ccc2c3c1OC1C(O)CCC4(O)C(C2)N(CC2CCC2)CCC314)/C=C1\CCCc2ccccc21` (centres undefined), the growth in [1] was 56.3%; in test [2], 69.9%; in test [3], 85.6%; in test [4], 12.1%; in test [5] it was 47.2%; in test [6] it was 39.4%. Moreover, the growth in test [7] was 82.1%; in test [8] it was 73.5%; in test [9], 63.2%; in test [10], 67.8%; in test [11], -36.8% (active); in [12], -51.4% (active). For the same molecule, the growth in [13] was 7.2% (active); in test [14] it was 8.3% (active); in test [15], 70.5%; in test [16], 47.4%; in [17], 45.5%; in test [18] it was -16.4% (active). Also, the figures for the growth in test [19] and in [20] were 84.3% and 17.9%, respectively.
Take `COc1ccc2c(c1)C(Sc1ccc(Br)cc1)c1c(nc(N)c(C#N)c1N)O2` (centres undefined): the growth in test [20] is 78%.
Consider `CCN(CC)C(=O)N/C(N)=N/c1nc2ccccc2s1`, for which, in test [20], the growth is 52.1%.
On the same count and under the same terms, the figure for `CN(C)CCOc1ccc(C(=O)C2[C@H](c3ccc(Cl)cc3)[C@@H](c3ccccc3)NC23C(=O)Nc2ccc(Cl)cc23)cc1` (some centres undefined) is -75.6% (active); for `C/C(=N\NC(N)=S)c1ccc(Nc2nc(SC(C)C)nc(-c3ccccc3)c2C#N)cc1` it is 89.9%; for `COC(=O)/C=C/c1cccc2c1C(=O)NC(C)(c1cc3cc4ccccc4cc3oc1=O)N2` (centres undefined) it is 54.7%.
With `CN(CCF)c1ccc(/C=C/C(=O)c2ccc(N)cc2O)cc1`, the growth in test [20] was 58%.
Still for that read-out and setting: the figure for `O=CNc1ccc(-n2cnc3cc(-c4ccc(O)cc4)ccc32)cc1` is 64.2%; for `N#Cc1ccc(-c2nn(-c3ccc(C(=O)O)cc3)cc2CNc2ccc(Oc3ccccc3)cc2)cc1` it is 34.4%.
On the same count and under the same terms, the figure for `Cc1ccc(N=Nc2c(N)nn3c(-c4cc5cc(Br)ccc5oc4=O)ccnc23)cc1` is 83.2%; for `CCC(C)(C)c1ccc(OCCCCN2CCN(c3ccncc3)CC2)cc1` it is -57.7% (active); for `Cc1ccc2nc3c(nc2c1)c1cc(I)ccc1n3CCN(C)C` it is 13.7%.
The same measure, in the same setting: under `CC(C)CN1C(=O)/C(=C\C(=O)c2cc3ccccc3oc2=O)c2ccccc21` stands 96.1%; under `COc1ccc2oc3c4[nH]c5ccccc5c4c4c(c3c2c1)C(=O)N(C(=O)OC(C)(C)C)C4=O`, -7.65% (active); under `CC12CC[C@@H]3[C@]4(C)COC(c5cn[nH]c5-c5cccc(Cl)c5)O[C@@H]4CC[C@@]3(C)[C@@H]1CC(C1=CCOC1=O)O2` (some centres undefined), 22.3%.
With `Cn1cc(-c2nnc(N)nc2-c2c[nH]c3ccc(Br)cc23)c2cc(Br)cnc21`, the growth in [20] is 29.8%.
On the same count and under the same terms, under `COc1c(F)ccc(C(=O)Nc2ccc3nc(NC(=O)C4CCCN(S(=O)(=O)c5ccc(Br)s5)C4)sc3c2)c1F` (centres undefined) stands 80.6%; under `COc1ccc(Cc2nn(CC(=O)N/N=C/c3ccc(Br)cc3)c(=O)c3c(C)noc23)cc1`, 91.2%.
Still for that read-out and setting: under `CC(C)C[C@H](NC(=O)[C@@H]1CCCCCCCCCCC(=O)N[C@@H](CC(=O)N2CCC[C@@H]2C2CCCC2)C(=O)N1)B(O)O` stands -33.3% (active); under `COc1cc(/C=C2\C(=N)N=C(SCc3nc4ccccc4[nH]3)NC2=O)ccc1O`, 83.7%.
On to `COc1ccc(-c2nc3cc(C)ccc3n2CC(=O)N=Nc2c(O)[nH]c3ccc(Br)cc23)cc1`, for which the growth in [20] is 39.4%.
`CCCSc1nc(NCCc2c[nH]c3ccccc23)c(C#N)c(-c2ccc(F)cc2)n1`: in test [20], the growth was 54.2%.
The same measure, in the same setting: the figure for `CS(=O)(=O)Nc1cncc(-c2ccc3ncnc(NCc4ccccc4)c3c2)c1` is 54.6%.
On the same count and under the same terms, under `O=C(/C=C/Nc1ccc2oc(=O)ccc2c1)c1cc2cc(Br)ccc2oc1=O` stands 131%.
As to `COc1ccc(Cc2nn(CC(=O)N/N=C/c3ccc(F)cc3)c(=O)c3c(C)noc23)cc1`, in test [20], the growth is 78.2%.
As for `CN1CCCN(Cc2ccc(C(=O)Nc3cccc(Nc4ccc5cc(O)ccc5n4)c3)cc2C(F)(F)F)CC1`, in [20], the growth was 73.7%.
In the case of `COc1ccc(CN2[C@H](C(=O)NCc3ccc(C(=O)NO)cc3)Cc3c([nH]c4ccccc34)[C@H]2C2CC2)cc1`, the growth in test [20] is 11%.
The same measure, in the same setting: the figure for `CC(=O)OC[C@@]1(C)C2CC[C@]3(C)C(CC=C4C5CC(C)(C)CC[C@]5(C(=O)Nc5ccccc5)CC[C@]43C)[C@@]2(C)C[C@@H](OC(C)=O)[C@@H]1OC(C)=O` (some centres undefined) is 22.6%; for `COc1ccc2[nH]c(=O)c(CSc3cccc(N)c3)cc2c1` it is 51.3%; for `Cc1nc2sccn2c1-c1nnc(SCC(C)C)o1` it is 93.2%.

The values above are taken from PubChem BioAssay (NCI).
